# How the values were obtained:
# Assay in all cases: DAPPL (digital affinity profiling via proximity ligation, sequencing); 10 mM Tris-HCl pH 7.5, 50 mM NaCl, 1 mM DTT, 4% glycerol, room temperature, 30 min; GST-TFs on glutathione beads, 16-mer random dsDNA library, 0.1% formaldehyde crosslink after washing; high values mean tight binding
# FLI1 = target: T1, FLI1 (Homo sapiens, UniProt Q01543 1-452); details: protein: recombinant; tags: N-terminal GST; dsDNA, one strand shown
# T1 sequence: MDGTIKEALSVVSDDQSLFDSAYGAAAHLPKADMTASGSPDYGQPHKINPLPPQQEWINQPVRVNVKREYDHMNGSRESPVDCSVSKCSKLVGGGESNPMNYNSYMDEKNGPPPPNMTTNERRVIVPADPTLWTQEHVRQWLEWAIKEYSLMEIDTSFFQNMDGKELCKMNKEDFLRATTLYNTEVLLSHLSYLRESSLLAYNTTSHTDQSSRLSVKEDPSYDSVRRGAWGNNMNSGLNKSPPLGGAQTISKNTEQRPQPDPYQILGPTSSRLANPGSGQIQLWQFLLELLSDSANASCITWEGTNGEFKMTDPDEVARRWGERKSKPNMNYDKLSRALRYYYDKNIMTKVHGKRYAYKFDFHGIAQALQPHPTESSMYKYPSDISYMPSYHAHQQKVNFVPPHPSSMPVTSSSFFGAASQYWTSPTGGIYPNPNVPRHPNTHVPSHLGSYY
# Procedure, shortened: (§1)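 GST fusions of human transcription factors were expressed in yeast and captured with glutathione beads. Once given DNA barcodes and pooled alongside a tag-only sample, they were incubated for 30 min at room temperature with 200 nmole of a random double-stranded 16-mer DNA library in Tris/NaCl/DTT/glycerol buffer, then washed, crosslinked (0.1% formaldehyde), proximity-ligated, PCR-amplified and sequenced on an Illumina NextSeq500. The binding signal of each hexamer is its read frequency for a factor divided by its frequency for the tag-only sample.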
# ELK1 = target: T2, ELK1 (Homo sapiens, UniProt P19419 1-428); details: protein: recombinant; tags: N-terminal GST; dsDNA, one strand shown
# T2 sequence: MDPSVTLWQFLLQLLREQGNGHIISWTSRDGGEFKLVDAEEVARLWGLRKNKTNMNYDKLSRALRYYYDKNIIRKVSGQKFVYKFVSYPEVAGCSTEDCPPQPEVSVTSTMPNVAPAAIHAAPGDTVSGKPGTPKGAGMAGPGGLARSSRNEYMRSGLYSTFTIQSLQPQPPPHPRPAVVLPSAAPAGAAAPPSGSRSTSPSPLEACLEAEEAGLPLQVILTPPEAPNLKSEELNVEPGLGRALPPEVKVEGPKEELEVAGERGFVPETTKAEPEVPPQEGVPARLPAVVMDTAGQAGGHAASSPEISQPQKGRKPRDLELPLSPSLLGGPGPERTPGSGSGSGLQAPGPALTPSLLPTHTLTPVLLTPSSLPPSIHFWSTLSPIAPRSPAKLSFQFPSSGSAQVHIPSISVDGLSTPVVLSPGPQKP
# Procedure, shortened: as §1
# GABPA = target: T3, GABPA (Homo sapiens, UniProt Q06546 1-454); details: protein: recombinant; tags: N-terminal GST; dsDNA, one strand shown
# T3 sequence: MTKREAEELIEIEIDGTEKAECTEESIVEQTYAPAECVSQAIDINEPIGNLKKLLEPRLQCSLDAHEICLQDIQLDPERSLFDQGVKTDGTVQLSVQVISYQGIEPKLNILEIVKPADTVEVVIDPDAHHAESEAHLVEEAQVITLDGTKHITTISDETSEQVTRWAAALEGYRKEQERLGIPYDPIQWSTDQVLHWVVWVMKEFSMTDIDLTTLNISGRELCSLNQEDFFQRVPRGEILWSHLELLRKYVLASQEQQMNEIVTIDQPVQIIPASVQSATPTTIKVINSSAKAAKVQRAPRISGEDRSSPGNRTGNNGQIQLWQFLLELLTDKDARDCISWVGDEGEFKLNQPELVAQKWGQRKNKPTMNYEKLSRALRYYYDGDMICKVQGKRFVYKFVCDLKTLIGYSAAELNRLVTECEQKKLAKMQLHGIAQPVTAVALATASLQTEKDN
# Procedure, shortened: as §1
# ERG = target: T4, ERG (Homo sapiens, UniProt P11308 1-479); details: protein: recombinant; tags: N-terminal GST; dsDNA, one strand shown
# T4 sequence: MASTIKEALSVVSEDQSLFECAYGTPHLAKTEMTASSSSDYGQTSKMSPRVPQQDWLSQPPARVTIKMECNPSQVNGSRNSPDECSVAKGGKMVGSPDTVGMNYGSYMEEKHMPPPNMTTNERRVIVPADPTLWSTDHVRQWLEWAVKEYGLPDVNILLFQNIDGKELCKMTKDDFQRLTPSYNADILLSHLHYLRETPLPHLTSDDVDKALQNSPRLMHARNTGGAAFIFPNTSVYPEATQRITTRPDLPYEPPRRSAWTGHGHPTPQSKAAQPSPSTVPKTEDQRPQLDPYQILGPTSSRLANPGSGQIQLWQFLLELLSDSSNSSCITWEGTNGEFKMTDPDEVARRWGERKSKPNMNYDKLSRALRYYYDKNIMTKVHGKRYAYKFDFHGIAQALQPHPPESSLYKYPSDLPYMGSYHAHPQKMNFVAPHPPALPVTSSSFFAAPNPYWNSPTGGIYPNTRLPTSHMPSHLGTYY
# Procedure, shortened: as §1
# ELF1 = ELF1 (Homo sapiens, UniProt P32519 1-619); details: protein: recombinant; tags: N-terminal GST; dsDNA, one strand shown
# Procedure, shortened: as §1
# EHF = target: T5, EHF (Homo sapiens, UniProt Q9NZC4 1-300); details: protein: recombinant; tags: N-terminal GST; dsDNA, one strand shown
# T5 sequence: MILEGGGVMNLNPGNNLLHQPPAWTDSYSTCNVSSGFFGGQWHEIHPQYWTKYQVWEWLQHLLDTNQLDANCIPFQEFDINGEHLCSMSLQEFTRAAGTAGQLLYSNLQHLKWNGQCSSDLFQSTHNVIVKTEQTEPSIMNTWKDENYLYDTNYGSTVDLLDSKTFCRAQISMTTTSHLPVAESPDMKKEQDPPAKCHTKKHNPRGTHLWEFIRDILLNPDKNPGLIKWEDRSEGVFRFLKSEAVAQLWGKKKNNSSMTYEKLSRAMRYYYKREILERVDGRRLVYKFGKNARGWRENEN
# Procedure, shortened: as §1
# SPI1 = SPI1 (Homo sapiens, UniProt P17947 1-270); details: protein: recombinant; tags: N-terminal GST; dsDNA, one strand shown
# Procedure, shortened: as §1
# SPIB = SPIB (Homo sapiens, UniProt Q01892 1-262); details: protein: recombinant; tags: N-terminal GST; dsDNA, one strand shown
# Procedure, shortened: as §1
# ELK3 = target: T6, ELK3 (Homo sapiens, UniProt P41970 1-407); details: protein: recombinant; tags: N-terminal GST; dsDNA, one strand shown
# T6 sequence: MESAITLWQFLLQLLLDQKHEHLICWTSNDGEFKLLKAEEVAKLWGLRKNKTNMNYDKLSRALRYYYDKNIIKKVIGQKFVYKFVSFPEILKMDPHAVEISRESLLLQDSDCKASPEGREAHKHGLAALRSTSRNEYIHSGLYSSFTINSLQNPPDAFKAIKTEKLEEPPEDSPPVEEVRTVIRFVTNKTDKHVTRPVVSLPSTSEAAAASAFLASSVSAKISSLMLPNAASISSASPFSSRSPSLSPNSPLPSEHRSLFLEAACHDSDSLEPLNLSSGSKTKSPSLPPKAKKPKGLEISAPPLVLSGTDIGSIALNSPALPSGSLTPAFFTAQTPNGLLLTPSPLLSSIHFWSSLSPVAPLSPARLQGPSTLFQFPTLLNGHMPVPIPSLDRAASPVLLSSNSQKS
# Procedure, shortened: as §1
# FEV = target: T7, FEV (Homo sapiens, UniProt Q99581 1-238); details: protein: recombinant; tags: N-terminal GST; dsDNA, one strand shown
# T7 sequence: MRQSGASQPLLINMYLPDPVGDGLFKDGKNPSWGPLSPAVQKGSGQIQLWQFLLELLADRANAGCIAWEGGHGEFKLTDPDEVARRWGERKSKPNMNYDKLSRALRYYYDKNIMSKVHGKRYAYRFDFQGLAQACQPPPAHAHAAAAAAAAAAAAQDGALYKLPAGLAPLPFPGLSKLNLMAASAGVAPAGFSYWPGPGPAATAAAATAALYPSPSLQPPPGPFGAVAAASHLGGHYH
# Procedure, shortened: as §1
# ETV5 = ETV5 (Homo sapiens, UniProt P41161 1-510); details: protein: recombinant; tags: N-terminal GST; dsDNA, one strand shown
# Procedure, shortened: as §1
# HSF1 = HSF1 (Homo sapiens, UniProt Q00613 1-529); details: protein: recombinant; tags: N-terminal GST; chain copies: 3; dsDNA, one strand shown
# Procedure, shortened: as §1
# SPIC = target: T8, SPIC (Homo sapiens, UniProt Q8N5J4 1-248); details: protein: recombinant; tags: N-terminal GST; dsDNA, one strand shown
# T8 sequence: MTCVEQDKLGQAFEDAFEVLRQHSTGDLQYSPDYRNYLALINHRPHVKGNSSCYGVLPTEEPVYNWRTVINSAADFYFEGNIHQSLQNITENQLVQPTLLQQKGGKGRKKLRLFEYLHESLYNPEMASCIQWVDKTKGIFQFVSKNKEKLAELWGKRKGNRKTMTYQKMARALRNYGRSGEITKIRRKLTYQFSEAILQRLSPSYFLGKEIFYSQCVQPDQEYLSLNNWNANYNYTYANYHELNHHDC
# Procedure, shortened: as §1
# ELF4 = ELF4 (Homo sapiens, UniProt Q99607 1-663); details: protein: recombinant; tags: N-terminal GST; dsDNA, one strand shown
# Procedure, shortened: as §1
# ELK4 = target: T9, ELK4 (Homo sapiens, UniProt P28324-2 1-405); details: protein: recombinant; tags: N-terminal GST; dsDNA, one strand shown
# T9 sequence: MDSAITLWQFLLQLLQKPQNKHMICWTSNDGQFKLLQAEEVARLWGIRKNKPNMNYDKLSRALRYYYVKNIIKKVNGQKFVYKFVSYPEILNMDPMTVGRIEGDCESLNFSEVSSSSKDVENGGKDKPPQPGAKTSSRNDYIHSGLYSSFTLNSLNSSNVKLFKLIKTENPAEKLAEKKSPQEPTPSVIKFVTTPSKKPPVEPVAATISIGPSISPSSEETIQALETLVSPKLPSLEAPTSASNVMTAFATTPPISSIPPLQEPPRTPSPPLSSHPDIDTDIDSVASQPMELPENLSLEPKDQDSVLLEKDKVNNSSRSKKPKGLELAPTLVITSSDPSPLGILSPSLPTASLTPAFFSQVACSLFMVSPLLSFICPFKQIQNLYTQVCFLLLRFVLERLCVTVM
# Procedure, shortened: as §1
# ETV2 = target: T10, ETV2 (Homo sapiens, UniProt O00321 1-342); details: protein: recombinant; tags: N-terminal GST; dsDNA, one strand shown
# T10 sequence: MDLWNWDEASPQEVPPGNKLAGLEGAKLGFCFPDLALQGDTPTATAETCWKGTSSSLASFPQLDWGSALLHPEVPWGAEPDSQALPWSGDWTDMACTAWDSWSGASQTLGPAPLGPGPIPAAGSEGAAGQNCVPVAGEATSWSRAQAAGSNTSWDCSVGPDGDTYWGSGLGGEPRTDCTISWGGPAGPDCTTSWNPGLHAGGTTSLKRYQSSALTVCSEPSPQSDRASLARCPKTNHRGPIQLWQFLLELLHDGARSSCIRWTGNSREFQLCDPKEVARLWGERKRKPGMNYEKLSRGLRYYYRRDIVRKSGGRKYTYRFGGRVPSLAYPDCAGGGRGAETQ
# Procedure, shortened: as §1
# ELF3 = target: T11, ELF3 (Homo sapiens, UniProt P78545 1-371); details: protein: recombinant; tags: N-terminal GST; dsDNA, one strand shown
# T11 sequence: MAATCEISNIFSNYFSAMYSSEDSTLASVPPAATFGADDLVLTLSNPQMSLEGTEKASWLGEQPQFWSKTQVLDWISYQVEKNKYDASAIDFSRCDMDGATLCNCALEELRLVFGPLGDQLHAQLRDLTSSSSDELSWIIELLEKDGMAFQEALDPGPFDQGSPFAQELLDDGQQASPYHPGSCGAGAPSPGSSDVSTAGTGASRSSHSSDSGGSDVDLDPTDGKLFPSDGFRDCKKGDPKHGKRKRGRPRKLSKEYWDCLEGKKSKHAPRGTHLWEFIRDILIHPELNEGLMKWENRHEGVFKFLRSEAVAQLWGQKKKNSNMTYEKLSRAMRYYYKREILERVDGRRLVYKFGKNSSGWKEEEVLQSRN
# Procedure, shortened: as §1
# CRX = CRX (Homo sapiens, UniProt O43186 1-299); details: protein: recombinant; tags: N-terminal GST; dsDNA, one strand shown
# Procedure, shortened: as §1
# ETV1 = ETV1 (Homo sapiens, UniProt P50549 1-477); details: protein: recombinant; tags: N-terminal GST; dsDNA, one strand shown
# Procedure, shortened: as §1
# Sequence of ETV1 (P50549 whole entry): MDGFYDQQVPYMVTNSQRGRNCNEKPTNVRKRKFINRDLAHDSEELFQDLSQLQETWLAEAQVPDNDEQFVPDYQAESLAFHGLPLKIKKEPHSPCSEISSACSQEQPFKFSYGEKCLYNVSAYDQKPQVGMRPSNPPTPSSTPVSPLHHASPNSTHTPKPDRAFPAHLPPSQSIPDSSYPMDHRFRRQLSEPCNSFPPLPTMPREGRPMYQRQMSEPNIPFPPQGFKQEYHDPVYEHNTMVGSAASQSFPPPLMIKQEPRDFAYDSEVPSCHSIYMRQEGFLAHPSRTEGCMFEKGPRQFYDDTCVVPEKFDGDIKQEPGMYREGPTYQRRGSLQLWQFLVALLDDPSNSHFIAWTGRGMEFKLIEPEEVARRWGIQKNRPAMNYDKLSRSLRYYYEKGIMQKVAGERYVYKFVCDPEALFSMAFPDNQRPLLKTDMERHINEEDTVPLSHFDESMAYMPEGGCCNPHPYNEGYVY
# Sequence of ELF1 (P32519 whole entry): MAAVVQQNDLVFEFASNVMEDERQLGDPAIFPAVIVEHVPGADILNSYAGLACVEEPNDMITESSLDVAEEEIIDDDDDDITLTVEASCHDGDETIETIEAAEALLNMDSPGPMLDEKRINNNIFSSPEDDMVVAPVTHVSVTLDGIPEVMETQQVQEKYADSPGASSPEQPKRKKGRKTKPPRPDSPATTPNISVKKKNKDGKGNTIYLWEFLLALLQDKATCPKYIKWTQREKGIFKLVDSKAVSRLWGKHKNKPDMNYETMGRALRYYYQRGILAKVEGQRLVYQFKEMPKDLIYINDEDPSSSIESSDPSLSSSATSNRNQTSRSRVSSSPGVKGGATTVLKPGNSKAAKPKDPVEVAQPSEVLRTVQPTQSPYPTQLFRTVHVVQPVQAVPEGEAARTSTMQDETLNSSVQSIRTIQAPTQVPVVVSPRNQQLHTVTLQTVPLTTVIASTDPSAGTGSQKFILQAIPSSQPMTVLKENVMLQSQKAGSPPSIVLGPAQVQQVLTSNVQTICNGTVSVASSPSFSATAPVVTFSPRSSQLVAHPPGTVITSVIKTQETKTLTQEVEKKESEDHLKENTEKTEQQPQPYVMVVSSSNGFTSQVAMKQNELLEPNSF
# Sequence of ETV5 (P41161 whole entry): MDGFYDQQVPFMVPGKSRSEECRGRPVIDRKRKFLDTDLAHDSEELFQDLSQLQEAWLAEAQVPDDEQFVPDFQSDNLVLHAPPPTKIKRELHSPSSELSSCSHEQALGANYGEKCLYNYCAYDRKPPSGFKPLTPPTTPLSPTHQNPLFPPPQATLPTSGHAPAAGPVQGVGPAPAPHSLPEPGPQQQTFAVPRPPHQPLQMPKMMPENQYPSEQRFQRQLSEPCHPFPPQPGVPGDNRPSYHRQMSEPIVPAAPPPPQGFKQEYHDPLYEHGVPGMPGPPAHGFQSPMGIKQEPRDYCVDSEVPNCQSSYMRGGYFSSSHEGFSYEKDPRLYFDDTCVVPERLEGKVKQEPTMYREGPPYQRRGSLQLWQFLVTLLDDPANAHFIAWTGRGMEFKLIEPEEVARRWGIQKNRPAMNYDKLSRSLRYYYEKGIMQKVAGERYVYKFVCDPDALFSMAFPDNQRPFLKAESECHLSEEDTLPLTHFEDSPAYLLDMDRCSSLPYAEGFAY
# Sequence of CRX (O43186 whole entry): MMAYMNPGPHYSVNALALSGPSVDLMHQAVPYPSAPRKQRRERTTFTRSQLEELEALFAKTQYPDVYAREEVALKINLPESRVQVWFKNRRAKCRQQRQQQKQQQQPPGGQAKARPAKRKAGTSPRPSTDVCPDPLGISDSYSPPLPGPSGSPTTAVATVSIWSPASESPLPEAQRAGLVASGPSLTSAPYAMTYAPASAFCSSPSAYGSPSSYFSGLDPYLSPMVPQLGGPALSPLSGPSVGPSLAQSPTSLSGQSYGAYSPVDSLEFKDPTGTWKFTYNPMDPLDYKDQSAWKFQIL
# Sequence of SPIB (Q01892 whole entry): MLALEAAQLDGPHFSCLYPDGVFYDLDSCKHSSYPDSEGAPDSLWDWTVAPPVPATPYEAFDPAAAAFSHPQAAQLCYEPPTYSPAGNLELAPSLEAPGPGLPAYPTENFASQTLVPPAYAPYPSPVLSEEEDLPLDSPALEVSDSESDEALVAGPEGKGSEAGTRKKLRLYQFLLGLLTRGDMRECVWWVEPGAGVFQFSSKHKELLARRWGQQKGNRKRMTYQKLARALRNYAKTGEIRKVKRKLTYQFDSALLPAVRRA
# Sequence of HSF1 (Q00613 whole entry): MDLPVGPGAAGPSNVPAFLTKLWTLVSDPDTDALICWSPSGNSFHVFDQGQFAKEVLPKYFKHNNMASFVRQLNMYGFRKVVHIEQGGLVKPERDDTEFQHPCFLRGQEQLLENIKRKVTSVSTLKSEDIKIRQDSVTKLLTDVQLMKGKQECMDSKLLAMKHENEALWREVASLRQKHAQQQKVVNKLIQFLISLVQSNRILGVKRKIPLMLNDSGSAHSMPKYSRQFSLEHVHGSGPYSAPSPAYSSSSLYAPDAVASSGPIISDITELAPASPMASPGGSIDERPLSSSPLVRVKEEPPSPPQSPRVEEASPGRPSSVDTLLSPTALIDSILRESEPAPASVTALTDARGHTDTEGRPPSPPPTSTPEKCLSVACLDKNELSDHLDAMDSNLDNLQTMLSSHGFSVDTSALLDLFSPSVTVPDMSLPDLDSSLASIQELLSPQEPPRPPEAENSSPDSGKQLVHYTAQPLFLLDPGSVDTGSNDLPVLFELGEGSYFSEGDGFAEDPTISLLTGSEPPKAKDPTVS
# Sequence of ELF4 (Q99607 whole entry): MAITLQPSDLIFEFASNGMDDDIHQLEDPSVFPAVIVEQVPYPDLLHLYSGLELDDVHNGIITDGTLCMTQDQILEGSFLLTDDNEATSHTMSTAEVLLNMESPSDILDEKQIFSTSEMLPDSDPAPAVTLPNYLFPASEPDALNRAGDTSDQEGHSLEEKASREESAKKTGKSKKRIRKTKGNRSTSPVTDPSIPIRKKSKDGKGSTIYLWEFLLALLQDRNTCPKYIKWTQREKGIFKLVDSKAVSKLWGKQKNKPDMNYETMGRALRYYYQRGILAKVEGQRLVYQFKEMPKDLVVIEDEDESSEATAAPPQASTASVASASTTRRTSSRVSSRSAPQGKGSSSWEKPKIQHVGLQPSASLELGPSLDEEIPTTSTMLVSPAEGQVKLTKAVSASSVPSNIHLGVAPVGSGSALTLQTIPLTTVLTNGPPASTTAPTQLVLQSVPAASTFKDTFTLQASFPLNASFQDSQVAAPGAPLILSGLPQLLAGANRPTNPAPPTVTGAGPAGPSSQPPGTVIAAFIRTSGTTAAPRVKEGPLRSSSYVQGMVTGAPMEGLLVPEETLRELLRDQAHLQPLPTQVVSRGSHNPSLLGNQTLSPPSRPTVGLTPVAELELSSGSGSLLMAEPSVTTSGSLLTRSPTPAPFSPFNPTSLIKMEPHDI
sequence,measurement,setting,value
ACATAT,binding signal,FLI1,"1.18 fold enrichment (6-mer frequency, TF over GST control)"
same,binding signal,ELK1,"1.25 fold enrichment (6-mer frequency, TF over GST control)"
same,binding signal,GABPA,"1.3 fold enrichment (6-mer frequency, TF over GST control)"
same,binding signal,ERG,"1.25 fold enrichment (6-mer frequency, TF over GST control)"
same,binding signal,ELF1,"1.27 fold enrichment (6-mer frequency, TF over GST control)"
same,binding signal,EHF,"1.22 fold enrichment (6-mer frequency, TF over GST control)"
same,binding signal,SPI1,"1.2 fold enrichment (6-mer frequency, TF over GST control)"
same,binding signal,SPIB,"1.2 fold enrichment (6-mer frequency, TF over GST control)"
same,binding signal,ELK3,"1.28 fold enrichment (6-mer frequency, TF over GST control)"
same,binding signal,FEV,"1.29 fold enrichment (6-mer frequency, TF over GST control)"
same,binding signal,ETV5,"1.32 fold enrichment (6-mer frequency, TF over GST control)"
same,binding signal,HSF1,"1.04 fold enrichment (6-mer frequency, TF over GST control)"
same,binding signal,SPIC,"1.36 fold enrichment (6-mer frequency, TF over GST control)"
same,binding signal,ELF4,"1.3 fold enrichment (6-mer frequency, TF over GST control)"
same,binding signal,ELK4,"1.22 fold enrichment (6-mer frequency, TF over GST control)"
same,binding signal,ETV2,"1.28 fold enrichment (6-mer frequency, TF over GST control)"
same,binding signal,ELF3,"1.25 fold enrichment (6-mer frequency, TF over GST control)"
same,binding signal,CRX,"1.12 fold enrichment (6-mer frequency, TF over GST control)"
same,binding signal,ETV1,"1.26 fold enrichment (6-mer frequency, TF over GST control)"
